Laboratory results reported in ChEMBL document CHEMBL3988442, “University of Dundee, Small-Polar-MMV Screening Library” (2021).

These compounds were tested against Shiga toxin 2 (Escherichia coli O157:H7) (UniProt P09385+P09386) (assay: E. coli 0.157:H7 Shiga Toxin SOP - stx2 screening assay). Details: 30 µM.
Type: functional
Set-up: scale not given: direction of the effect not stated beside the values
For `Cc1cc(=O)n(CC(=O)NCCC(C)C)c(-c2cccc(Cl)c2)n1`, the Percent Effect was -9.6%. In the case of `CCn1cnnc1CNC(=O)NC(C)C(C)C` (stereo not given), the Percent Effect is reported as 7.89%. `CC(C)CC(=O)N1C[C@@H]2CCN(c3ncccn3)C[C@@H]2C1` was tested, and the Percent Effect was -21.6%. `Cc1cnc(N)c(C(=O)C2CCN(C(=O)c3ccccc3F)CC2)c1` gave a Percent Effect of -8.93%. `COc1ccc(NC(=O)CNc2ccc(Br)cc2F)cc1` showed a Percent Effect of -79.8%. Work on `Cc1[nH]/c(=N\C(=O)c2csc(NC3CC3)n2)sc1C` yielded a Percent Effect of 7.35%. Work on `CC(=O)N(Cc1ncc(C)o1)C1CCN(CCCc2cnn(C)c2)C1` (stereo not given) yielded a Percent Effect of -33.8%. With `CCN1CCC2(C=C(C(=O)NC3CC3)c3ccccc32)CC1` the Percent Effect was 1.55%. Work on `CN(Cc1ccsc1)C(=O)CN1CCCC1Cn1cccn1` (stereo not given) yielded a Percent Effect of -9.42%. For `Cc1ccc(NC(=O)N2CCC(NC(=O)c3ccc(C)o3)CC2)cc1`, the Percent Effect was 25.3%. `Cc1cccc(CNCc2c(C)nn(C)c2N2CCOCC2)n1` gave a Percent Effect of -0.864%. `CCCN(C(=O)c1ccccn1)c1nc2c(s1)CCc1c-2cnn1C` showed a Percent Effect of -72.4%. `CN(C)C(=O)[C@@H]1CCO[C@@H]2CCN(Cc3ccc4c(c3)OCO4)C[C@@H]21` showed a Percent Effect of -27.6%. Compound `Cc1cc(NC(=O)C(c2cccc(F)c2)N2CCOCC2)ccn1` (stereo not given) has a Percent Effect of -6.3%. With `Fc1ccccc1-c1noc2c1CN(CC1CC1)CC2` the Percent Effect was -8.88%. In the case of `Cc1cnn(CC2CCCN2Cc2nc3ccccc3n2C)c1` (stereo not given), the Percent Effect is reported as -9.07%. `CCn1nc(C)c2nc(C(C)C)nc(NCCCO)c21` gave a Percent Effect of -3.03%. `O=C(NCc1ccco1)[C@@]12CCO[C@@H]1CCN(CCN1CCCC1)C2` showed a Percent Effect of -24.8%. For `CCN(CC)S(=O)(=O)N1CCCC(c2ccc(C(=O)O)cc2)C1` (stereo not given), the Percent Effect was -2.52%. `CCc1nc(CCNC(=O)C2CCOC2)sc1C` (stereo not given) gave a Percent Effect of 30.6%. Compound `CC(=O)N1CCC2(CCCN(C(=O)c3ccccc3)C2)C1` (stereo not given) has a Percent Effect of -1.81%. Work on `CC(=O)N1CCC2(CC1)CC[C@@]1(C(=O)N(C)C)CN(S(C)(=O)=O)C[C@@H]21` yielded a Percent Effect of -10.1%. `COCCN1CCN(Cc2noc(C3CC3)n2)CC1C` (stereo not given) was tested, and the Percent Effect was -12.1%. Work on `COc1ncnc2c1CCN(c1cc(C(F)(F)F)ncn1)CC2` yielded a Percent Effect of -1.32%. With `CC(O)CN1CCN(C(=O)CN(C)c2cnccn2)CC1` (stereo not given) the Percent Effect was -8.23%. `Cc1noc(C2CCN(Cc3cc(=O)n(C)c(=O)n3C)CC2)n1` gave a Percent Effect of -1.09%. For `Cc1nn(C)c(N(C)C)c1CNCc1cccnc1-n1cncn1`, the Percent Effect was -5.81%. Work on `CC(Cn1ccnc1)NC(=O)N1CCN(Cc2cccnc2)CC1` (stereo not given) yielded a Percent Effect of 6.15%. For `CCOc1cc(CN(C)CCOC)ccc1OC(F)F`, the Percent Effect was -67.7%. `CC(NC(=O)COc1ccc(F)cc1)c1nnc2n1CCCCC2` (stereo not given) gave a Percent Effect of 13.1%. For `COCCO[C@@H]1CCN(Cc2csc(C)n2)[C@H]1Cc1ccccc1`, the Percent Effect was 1.09%. Compound `COCCCNC(=O)CN(C)C(=O)c1cc(C)sc1C` has a Percent Effect of 10.4%. `COc1cc(N2C[C@H]3OCC[C@H]3[C@H](C(=O)NC3CC3)C2)ncn1` gave a Percent Effect of -2.62%. In the case of `CS(=O)(=O)N1CC[C@H]2C[C@@H](C(=O)N3CCOCC3)O[C@@H]2C1`, the Percent Effect is reported as 5.94%. `CC(C)n1ccnc1C1CCN(C(=O)c2cc[nH]n2)CC1` gave a Percent Effect of 14.3%. For `CC(C)Oc1ncnc2c1CCN(Cc1cccs1)CC2`, the Percent Effect was 17.6%. `COCc1c(C(=O)O)nnn1Cc1cccc(C(F)(F)F)c1` showed a Percent Effect of -31%. Compound `O=C(Nc1cc(C(F)(F)F)c[nH]c1=O)N1CCCSCC1` has a Percent Effect of 8.92%. For `COc1ccccc1S(=O)(=O)N1CCC(Oc2cccnn2)CC1`, the Percent Effect was -12.5%. Work on `O=C(NC1CC1)c1ccc2ccc(N3CCN(CC4CC4)CC3)n2c1` yielded a Percent Effect of -80.6%.
